# S1P2 blocker – antagonists of human S1P2 receptor; O95136; cell-based S1P2 antagonist assay, inhibition at 5 uM; inhibition, % at 5 µM; actives 0.21% (n = 97,000); in the data active means inhibition above about 45%;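 further: CRE beta-lactamase reporter cells expressing human S1P2 stimulated with S1P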
# GALR2 agonist – activates the human galanin receptor 2; O43603; GALR2-expressing cells, agonist activation read-out; activation, % (no concentration beside the values); actives 0.48% (n = 140,000); AID 803; in the data active means activation above about 5%, passing the limit was not always enough
# Target sequence (O43603 whole entry, looked up): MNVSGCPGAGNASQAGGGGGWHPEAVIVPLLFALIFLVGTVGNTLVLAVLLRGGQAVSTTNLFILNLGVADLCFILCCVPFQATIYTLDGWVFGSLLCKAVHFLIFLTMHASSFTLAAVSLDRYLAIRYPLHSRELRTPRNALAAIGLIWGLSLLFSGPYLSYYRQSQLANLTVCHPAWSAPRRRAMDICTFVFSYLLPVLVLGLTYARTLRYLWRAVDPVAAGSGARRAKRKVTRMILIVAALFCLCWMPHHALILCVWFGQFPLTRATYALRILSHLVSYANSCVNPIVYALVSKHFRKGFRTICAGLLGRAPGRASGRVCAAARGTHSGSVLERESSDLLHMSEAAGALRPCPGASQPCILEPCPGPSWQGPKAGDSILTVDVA
# S1P2 ag – S1P2 (human) receptor agonism | O95136 | S1P2-expressing cell line, agonist reporter read-out | activation, % at 4.5 µM | actives 0.46% (n = 97,000) | AID 729; in the data active means activation above about 16%
# GALR2 blocker – antagonists of human galanin receptor 2 (GALR2). O43603. GALR2-expressing cells, antagonist mode. inhibition, % at 4 µM. actives 0.39% (n = 140,000). AID 828; in the data active means inhibition above about 27%;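 further: cells stimulated with galanin 1-16 at roughly its EC80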
# cytoskel mod – alters cytoskeleton assembly in HUVEC cells. actives 0.18% (n = 91,000). HUVEC TNFa F-actin phalloidin imaging, high content. inhibition, % at 2 µM. AID 836;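 active means inhibition above the batch mean plus 3 SD and confirmed as a hit by visual image inspection, cut at about 30% in these data, passing the limit was not always enough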
# GALR2 ag confirm – GALR2 (human) agonism confirmed. activation, % at 5.6 µM. AID 864. GALR2-expressing cells, agonist activation. actives 10% (n = 460). shares compounds with GALR2 agonist; in the data active means activation above about 8.4%
# BLA activ ctr – beta-lactamase activation, GALR2 counterscreen; shares compounds with GALR2 agonist; CHO NFAT-bla reporter, beta-lactamase FRET activation; activation, % at 5.6 µM; actives 10% (n = 460); AID 865;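 active means activation above the screen-wide mean activation plus 3 SD, cut at about 8% in these data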
# Hits are given with their value; . = inactive; / = no result given. Hits are enriched below; roughly 1.3% of the tested compounds scored in any of these assays.
SMILES,S1P2 blocker,GALR2 agonist,S1P2 ag,GALR2 blocker,cytoskel mod,GALR2 ag confirm,BLA activ ctr
O=C(Cc1ccc(Br)cc1)N1CCN(c2ccccc2O)CC1,.,.,.,.,.,/,/
Cc1cc(/C=N/NC(=O)Cn2c3ccccc3c(=O)c3ccccc32)c(C)n1-c1ccccc1,.,.,.,.,.,.,.
Cc1cc(NC(NC(=O)c2ccco2)(C(F)(F)F)C(F)(F)F)no1,.,.,.,.,.,.,.
Cc1ccc(S(=O)(=O)c2cc3c(=O)n4ccccc4nc3n(C)c2=N)cc1,/,.,/,.,/,/,/
O=C(Cn1c(COc2ccccc2)nc2ccccc21)Nc1cc(Cl)ccc1Cl,/,10.1,/,.,/,.,.
COC(=O)c1cc2ccsc2n1CC(=O)Nc1cc(C)cc(C)c1,.,.,.,.,.,.,.
COc1nc(OC)nc(Oc2ccc([N+](=O)[O-])cc2Cl)n1,/,.,/,.,/,/,/
O=c1c2c3c(sc2nc2n1CCC2)CCC3,.,.,.,.,37,/,/
O=C(Cn1c2ccccc2c(=O)c2ccccc21)Nc1ccccc1F,/,14.9,/,.,/,.,.
Clc1ccc(CNc2nc(CN3CCOCC3)nc3scc(-c4ccccc4)c23)cc1,/,.,/,.,/,/,/
COc1ccc(C2c3c(oc4ccc(Cl)cc4c3=O)C(=O)N2Cc2ccco2)cc1OC (stereo unspecified),/,21.1,/,.,/,.,.
COc1cc([C@H]2c3[nH]c4ccccc4c3C[C@H]3C(=O)N4[C@@H](c5cc(OC)c(OC)c(OC)c5)c5[nH]c6ccccc6c5C[C@H]4C(=O)N23)cc(OC)c1OC,/,9.6,/,.,/,.,.
Cc1cc(C)nc(/N=C(\N)N2CCCCCC2)n1,/,17.1,/,.,/,.,.
CCNC(=O)COC(=O)c1csc2c1CCCC2,/,.,/,.,/,/,/
CC(=O)c1nn(-c2ccc(Br)cc2)cc1C(=O)c1ccccc1,/,8.6,/,.,/,.,.
Cc1cccn2c(=O)c(/C=C(\C#N)C(=O)NC3CCS(=O)(=O)C3)c(N3CCC(C)CC3)nc12 (stereo unspecified),/,.,/,.,/,/,/
CCOc1ccc2nc(N3CCC(C(=O)N4CCN(C(=O)c5ccco5)CC4)CC3)sc2c1,/,.,/,.,/,/,/
COc1ccc(C(=O)N2CCN=C2SCc2cccnc2)cc1OC,.,.,.,.,.,/,/
Cc1cc2occ(CC(=O)OCC(=O)Nc3sc4c(c3C#N)CCC(C)C4)c2cc1C (stereo unspecified),/,.,/,.,/,/,/
CC1=CC(C)(C)N(C(=O)CSc2nnc(N)s2)c2cc(C)c(C)cc21,.,42.7,.,.,.,.,.
O=C(NCc1ccccc1)c1ccco1,.,.,.,.,.,/,/
CC1(C)Cc2c(C#N)c(NCc3ccco3)nc(-c3ccco3)c2CO1,/,.,/,.,/,/,/
Cc1ccc(-n2c(COc3c(C)cccc3C)nnc2SCC(=O)Nc2nccs2)cc1,.,64.5,.,.,.,.,.
COCCN1C=C(C(=O)OC)C(c2ccccc2C(F)(F)F)C(C(=O)OC)=C1,.,17.6,.,.,.,.,.
CCCCn1c(SCC(=O)c2cc(OC)ccc2OC)nc2cc(S(N)(=O)=O)ccc21,/,68.3,/,.,/,.,.
SMILES,S1P2 blocker,GALR2 agonist,S1P2 ag,GALR2 blocker,cytoskel mod,GALR2 ag confirm,BLA activ ctr
N#Cc1c(Cl)c(Cl)c2nnc(-c3ccc(Br)cc3)n2c1Cl,.,.,.,.,.,/,/
CCCCCOC(=O)c1[nH]c2c(c1C)C(=O)CC(c1ccco1)C2 (stereo unspecified),/,.,/,35.5,/,/,/
CCOc1ccccc1N1CCN(c2nc(N)c(C#N)c(CC#N)c2C#N)CC1,.,.,.,.,.,/,/
COc1ccccc1CNC(=O)C(NS(=O)(=O)c1ccc2c(c1)OCCO2)C(C)C (stereo unspecified),/,.,/,.,/,/,/
COCCCNC(=O)c1cn(CC(C)C)c(=O)c2c1c1ccccc1n2C,.,20,.,.,.,.,.
COC(=O)c1cccc(NC(=O)CCNC(=O)c2ccc([N+](=O)[O-])cc2)c1,/,.,/,.,/,/,/
Cc1nc(SCC(=O)N(C)Cc2ccco2)c2c(C)c(C)sc2n1,.,.,.,.,.,.,.
O=C(NCCCCNC(=O)c1ccco1)c1ccco1,.,.,.,.,.,/,/
CCCn1nc(NC(=O)c2cccs2)c2cc3cc(OC)ccc3nc21,.,.,.,.,.,.,.
CC1(C)CC(=O)C(C=Nc2ccc3[nH]ncc3c2)=C(O)C1,.,.,.,.,.,/,/
CC(=O)NCN1CCN(CNC(C)=O)CC1,.,.,.,.,.,.,.
COC(=O)c1cc2c(ccn2-c2ccc(F)cc2)n1CC(C)C,.,8.8,.,.,.,.,.
COc1ccc(C(=O)Nc2nc3c(s2)CCCC3)cc1S(=O)(=O)N1CCCc2ccccc21,/,.,/,.,/,/,/

# Screening data from PubChem.
